# According to PubChem BioAssay:
# Calls of active or inactive are those of the source.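 How the source made its calls, unless noted: active means visually confirmed hit in the image check and inhibition above 20%; inconclusive means visually confirmed hit but inhibition not above 20%; inactive means no visual hit in the image check.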
# Experiments:
# [1] = inhibitors of TNFa-induced NFkB p65 translocation, primary screen, imaging, HUVEC, MLSMR starter and 10KST1 sets (AID 438;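 active means inhibition above 20% together with a positive visual image hit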;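 further: compound added about 3h40 before a 20 min TNFalpha stimulation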;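 on inhibition: signal is the nuclear over cytoplasmic p65 intensity ratio per well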); conditions: HUVEC TNFa-induced p65 nuclear translocation; cell count: measured here: nuclei count (cytotoxicity indicator), at 2.08 µM; inhibition: at 2 µM, stronger effect = higher value, 0% TNFa-plus-vehicle, 100% no-TNFa wells
# [2] = inhibitors of mutant huntingtin aggregation, primary screen, imaging, exon1htt(103Q)mCFP cells, high-content imaging (AID 483;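 active means visual image review flags a hit and inhibition of aggregation exceeds 20%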;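 further: compound exposure lasted 3 days before fixation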;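 on nuclei count: percent of the per-plate median nuclei count of sample wells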); conditions: exon1htt(103Q)mCFP cell line, aggregate imaging, at 2 µM; inhibition of aggregation: stronger effect = higher value; nuclei count: measured here: cell count, toxicity
# [3] = inhibitors of E-selectin induction by TNFa, primary screen, imaging, HUVEC, immunofluorescence, MLSMR starter and 10KST1 sets (AID 487); conditions: HUVEC TNFalpha-induced E-selectin immunofluorescence imaging, at 2 µM; inhibition: stronger effect = higher value; nuclei count: measured here: cell number, toxicity;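 on inhibition: signal is fraction of cell area covered by stained E-selectin grains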;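 on nuclei count: 100% = median nuclei count of all wells on the same plate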
# [4] = biological target: Voltage-gated potassium channel subunit beta-2 (Rattus norvegicus) (UniProt P62483); test: KvBeta enzyme negative modulators, primary screen, biochemical, NADPH fluorescence (AID 622;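 active means fluorescence slope higher than the sample average by over 3 SD, cut at about -0.22 in these data, passing the limit was not always enough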;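 further: slope of raw intensity against log time taken from 70 to 1610 s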); conditions: recombinant KvBeta, 4-cyanobenzaldehyde reduction, at 10 µM, stronger effect = higher value
# Sequence of Voltage-gated potassium channel subunit beta-2 (Rattus norvegicus) (P62483 whole entry, looked up): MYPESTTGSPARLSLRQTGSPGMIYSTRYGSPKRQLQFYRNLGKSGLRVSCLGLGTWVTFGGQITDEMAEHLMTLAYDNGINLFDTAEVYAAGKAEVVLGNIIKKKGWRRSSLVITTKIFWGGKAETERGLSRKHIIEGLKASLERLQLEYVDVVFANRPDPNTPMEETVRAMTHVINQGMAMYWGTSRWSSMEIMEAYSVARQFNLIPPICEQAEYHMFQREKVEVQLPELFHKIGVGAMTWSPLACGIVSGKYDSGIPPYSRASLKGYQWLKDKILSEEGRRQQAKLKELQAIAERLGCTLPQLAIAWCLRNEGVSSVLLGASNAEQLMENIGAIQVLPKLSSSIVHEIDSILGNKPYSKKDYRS
# [5] = biological target: Voltage-gated potassium channel subunit beta-2 (Rattus norvegicus) (UniProt P62483); test: KvBeta positive modulators, primary screen, biochemical, NADPH fluorescence (AID 623;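 active means NADPH fluorescence slope more negative than the mean of all samples by about 3 SD, 99.7% confidence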;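 further: fluorescence intensity change per second fitted from 20 to 320 s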); conditions: Recombinant KvBeta, NADPH fluorescence decrease slope, 10 min; at 10 µM; stronger effect = lower value
# [6] = biological target: Alpha-2C adrenergic receptor (Homo sapiens) (UniProt P18825); test: modulators of alpha2C/GIRK thallium flux, primary screen, cell-based, HEK293 alpha2C/GIRK1/2 (AID 624;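 active means fluorescence slope after compound addition differing from the mean of all screened samples at 99.7% confidence, in either direction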;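 further: slope of fluorescence ratio to pre-addition baseline per second over 15 to 24 s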); conditions: thallium flux BTC fluorescence, at 10 µM, actives lie on both sides
# Sequence of Alpha-2C adrenergic receptor (Homo sapiens) (P18825 whole entry, looked up): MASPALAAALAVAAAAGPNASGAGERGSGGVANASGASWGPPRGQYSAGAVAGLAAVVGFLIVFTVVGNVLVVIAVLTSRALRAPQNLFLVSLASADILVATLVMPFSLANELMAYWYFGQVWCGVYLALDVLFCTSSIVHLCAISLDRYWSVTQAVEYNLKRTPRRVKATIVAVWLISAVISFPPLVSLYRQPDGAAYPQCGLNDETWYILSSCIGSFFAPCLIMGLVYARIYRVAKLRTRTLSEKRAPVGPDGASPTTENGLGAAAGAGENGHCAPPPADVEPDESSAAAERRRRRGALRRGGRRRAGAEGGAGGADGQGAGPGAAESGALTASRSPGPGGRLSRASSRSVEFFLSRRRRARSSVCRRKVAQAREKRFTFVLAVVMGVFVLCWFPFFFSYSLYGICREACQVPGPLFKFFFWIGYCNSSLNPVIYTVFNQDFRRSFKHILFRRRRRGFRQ
# [7] = inhibitors of Sendai virus-induced IRF3 signaling, primary screen, TLR/RLR signaling modifier project, cell-based, Sendai virus stimulus, luciferase, 10K MLSCN set (AID 602276;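 active means inhibition at or above 50% at 10 µM; inactive means inhibition below 50%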;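 further: firefly luciferase from ISG56 promoter only with Renilla not read in this screen; 0% = Sendai virus plus DMSO and 100% = medium plus DMSO without virus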); conditions: HEK293 RL24 IRF3 luciferase reporter, at 10 µM, stronger effect = higher value
# [8] = inhibitors of poly I:C-induced TLR3 signaling, primary screen, cell-based, poly I:C stimulus, luciferase, 10K MLSCN set (AID 602277;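 active means inhibition of the reporter signal at or above 50%; inactive means inhibition below 50%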); conditions: HEK293-TLR3 RL24 IRF3 luciferase reporter, at 10 µM, stronger effect = higher value
SMILES,cell count [1],inhibition [1],inhibition of aggregation [2],nuclei count [2] [%],inhibition [3],nuclei count [3] [%],fluorescence slope [4],NADPH fluorescence slope [5],slope [6],inhibition [7],inhibition [8]
CCCS(=O)(=O)N1CCCC(C(=O)NC(C)c2ccc3c(c2)OCCO3)C1 (stereo unspecified),719,-10.9% (inactive),0.2% (inactive),101,-26.6% (inactive),100,-0.475 (inactive),1.2e-05 (inactive),0.00535 (inactive),9.72% (inactive),13.6% (inactive)
CCc1nnc(NC(=O)c2ccc(COc3ccccc3)o2)s1,736,-49% (inactive),-1.8% (inactive),101,-18.9% (inactive),102,-0.519 (inactive),-2.5e-05 (inactive),0.00512 (inactive),-7.49% (inactive),3.46% (inactive)
COC(=O)c1ccccc1NC1c2ccccc2C(=O)N1c1cccnc1 (stereo unspecified),725,-6.7% (inactive),-10.5% (inactive),100,-26.4% (inactive),112,-0.53 (inactive),-4.7e-05 (inactive),0.00566 (inactive),5.35% (inactive),16.8% (inactive)
CCOC(=O)c1ccc(NCc2nc3ccccc3[nH]2)cc1,670,-7.9% (inactive),-14.3% (inactive),102,-46% (inactive),126,-0.558 (inactive),2.8e-05 (inactive),0.00739 (inactive),-76.1% (inactive),-152% (inactive)
c1ccc(CCn2nnnc2CN2CCN(C3CCCC3)CC2)cc1,290,-15.4% (inactive),-9.3% (inactive),112,-40.7% (inactive),118,-0.604 (inactive),-4.3e-05 (inactive),0.0058 (inactive),-0.279% (inactive),20.4% (inactive)
COC(=O)c1cc(Br)c(=O)n(-c2ccc(OC)cc2)c1,542,-0.5% (inactive),-13.6% (inactive),108,25.8% (inactive),112,-0.503 (inactive),-3.9e-05 (inactive),0.00452 (inactive),12.6% (inactive),23.2% (inactive)
O=C(NCCO)c1cc2ccccc2cc1O,489,-8.2% (inactive),23.4% (inactive),85.8,-92.3% (inactive),109,-0.47 (inactive),-2.1e-05 (inactive),0.00658 (inactive),-5.48% (inactive),-4.78% (inactive)
O=C(Nc1cccc(F)c1)C1C2C=CC3(CN(CCCN4CCOCC4)C(=O)C13)O2 (stereo unspecified),661,-5.5% (inactive),-27.1% (inactive),118,-75.2% (inactive),116,-0.548 (inactive),-3.3e-05 (inactive),0.00626 (inactive),-14.3% (inactive),12.3% (inactive)
CCCC(c1nnnn1Cc1ccc(OC)cc1)N1CCN(c2ccccc2OC)CC1 (stereo unspecified),257,12.3% (inactive),-3.4% (inactive),101,-14.7% (inactive),82.7,-0.433 (inactive),-0.000141 (inactive),0.00492 (inactive),10.6% (inactive),23.6% (inactive)
O=C1CCCc2c1cc(C(=O)NCCCN1CCOCC1)c(=O)n2-c1ccc(Cl)cc1,568,2.5% (inactive),0.1% (inactive),99.5,-2.6% (inactive),122,-0.546 (inactive),-4e-05 (inactive),0.00614 (inactive),10.7% (inactive),45.8% (inactive)
O=C(CSc1nnc(-c2ccccc2F)o1)OCc1ccccc1,323,8.7% (inactive),-1.8% (inactive),89.1,-69.6% (inactive),99.9,-0.428 (inactive),1.9e-05 (inactive),0.00527 (inactive),4.91% (inactive),34.1% (inactive)
Cc1nc(C)c(C(=O)C2=C(O)C(=O)N(CCCn3ccnc3)C2c2ccccc2)s1 (stereo unspecified),481,4% (inactive),11.4% (inactive),89,39.5% (inactive),88.2,-0.394 (inactive),1.3e-05 (inactive),0.00668 (inactive),-7.2% (inactive),-4.54% (inactive)
CCOc1cc(C2CC(=O)N3CN(C4CCCCC4)CSC3=C2C#N)ccc1O (stereo unspecified),818,2.3% (inactive),-24.4% (inactive),114,-31.4% (inactive),110,-0.607 (inactive),1.8e-05 (inactive),0.00576 (inactive),11.2% (inactive),19.8% (inactive)
FC(F)(F)c1cccc(N2CCN(c3nnnn3-c3ccccc3)CC2)c1,394,-3.8% (inactive),-1.6% (inactive),96.2,-98.2% (inactive),112,-0.647 (inactive),1.2e-05 (inactive),0.00945 (inactive),10.2% (inactive),2.35% (inactive)
c1ccc(CN2CCN(CCCNc3ccc4nnc(-c5ccccc5)n4n3)CC2)cc1,485,-5.5% (inactive),13.8% (inactive),10.8,-67.5% (inactive),102,-0.63 (inactive),-1.7e-05 (inactive),0.00645 (inactive),-3.46% (inactive),-17.8% (inactive)
CCC(Sc1ncccc1C(=O)O)C(=O)N1CCCC1 (stereo unspecified),597,10% (inactive),32.9% (inactive),93.4,5% (inactive),116,-0.372 (inactive),-4.6e-05 (inactive),0.00559 (inactive),5.91% (inactive),15.4% (inactive)
C=CCN(C(=O)CNC(=O)c1ccco1)C(C(=O)NC1CCCCC1)c1ccccc1F (stereo unspecified),398,-1.6% (inactive),18.6% (inactive),106,5.7% (inactive),101,-0.612 (inactive),1.7e-06 (inactive),0.00581 (inactive),-3.24% (inactive),10.3% (inactive)
Cc1cccc(Nc2ncc3c(n2)CC(c2ccco2)CC3=O)c1 (stereo unspecified),386,-1% (inactive),-7% (inactive),84.1,-29% (inactive),187,-0.378 (inactive),-1.7e-05 (inactive),0.003 (inactive),-2.61% (inactive),-12.4% (inactive)
COc1cccc(S(=O)(=O)Nc2ccc(C(=O)N3CCN(C(=O)c4ccco4)CC3)cc2)c1,448,-3.9% (inactive),-8% (inactive),108,-65.5% (inactive),124,-0.507 (inactive),-3.8e-05 (inactive),0.00603 (inactive),8.1% (inactive),7.91% (inactive)
C/C=C/COC(=O)c1[nH]c2c(c1C)C(=O)CC(c1ccc(N(C)C)cc1)C2 (stereo unspecified),699,1.8% (inactive),14.4% (inactive),79.6,-46.6% (inactive),115,-0.543 (inactive),-2.2e-05 (inactive),0.00679 (inactive),-29.1% (inactive),-68.7% (inactive)
Cc1cccc(OCCCc2c(C)n[nH]c2C)c1,348,2.2% (inactive),7.5% (inactive),98.5,-10% (inactive),118,-0.501 (inactive),6.9e-05 (inactive),0.00319 (inactive),-15.1% (inactive),-15.9% (inactive)
CCCCN(C)C(=O)c1cn(C)c2ccc(S(=O)(=O)N(C)C)cc2c1=O,559,-5.1% (inactive),15.7% (inactive),76.4,39.3% (inactive),105,-0.6 (inactive),-3.3e-05 (inactive),0.00635 (inactive),6.56% (inactive),27.1% (inactive)
COc1ccccc1NC(=O)CSc1nnc(-c2ccncc2)n1CC1CCCO1 (stereo unspecified),626,20.6% (inactive),-8.1% (inactive),92.8,25.2% (inactive),100,-0.462 (inactive),-1.1e-06 (inactive),0.00619 (inactive),14.4% (inactive),98.5% (active)
CCOC(=O)CC(=O)c1cc(OC)c(OC)c(OC)c1,640,-0.6% (inactive),-4.2% (inactive),105,-56% (inactive),106,-0.432 (inactive),-2.1e-05 (inactive),0.00534 (inactive),5.89% (inactive),12.4% (inactive)
CSc1ccc(S(=O)(=O)Nc2cccc(F)c2)cc1,342,1% (inactive),-4.6% (inactive),82.9,-34.7% (inactive),96.9,-0.408 (inactive),-5.1e-05 (inactive),0.00352 (inactive),15.7% (inactive),26.6% (inactive)
CC(=O)Nc1ccc2c(c1)nc(CCNC(=O)c1ccccc1)n2C,450,1.3% (inactive),-15.3% (inactive),92.7,-62.8% (inactive),170,-0.54 (inactive),-4.9e-05 (inactive),0.00514 (inactive),1.9% (inactive),98.7% (active)
